# Bioassay records (PubChem BioAssay)
# KCNQ2 inh: rat KCNQ2 potassium channel inhibitors, primary screen, cell-based, CHO-K1, FluxOR thallium flux, B-score; 310,000 compounds, 1.1% hits; B-score at 10 µM; 20 min; active compounds read low; Potassium voltage-gated channel subfamily KQT member 2 (Rattus norvegicus), O88943;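 active = fluorescence ratio B-score at most minus 3 library SDs, with starting brightness B-score within 2 library SDs, cut at about -5.5 in these data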
# Target sequence (O88943 whole entry, looked up): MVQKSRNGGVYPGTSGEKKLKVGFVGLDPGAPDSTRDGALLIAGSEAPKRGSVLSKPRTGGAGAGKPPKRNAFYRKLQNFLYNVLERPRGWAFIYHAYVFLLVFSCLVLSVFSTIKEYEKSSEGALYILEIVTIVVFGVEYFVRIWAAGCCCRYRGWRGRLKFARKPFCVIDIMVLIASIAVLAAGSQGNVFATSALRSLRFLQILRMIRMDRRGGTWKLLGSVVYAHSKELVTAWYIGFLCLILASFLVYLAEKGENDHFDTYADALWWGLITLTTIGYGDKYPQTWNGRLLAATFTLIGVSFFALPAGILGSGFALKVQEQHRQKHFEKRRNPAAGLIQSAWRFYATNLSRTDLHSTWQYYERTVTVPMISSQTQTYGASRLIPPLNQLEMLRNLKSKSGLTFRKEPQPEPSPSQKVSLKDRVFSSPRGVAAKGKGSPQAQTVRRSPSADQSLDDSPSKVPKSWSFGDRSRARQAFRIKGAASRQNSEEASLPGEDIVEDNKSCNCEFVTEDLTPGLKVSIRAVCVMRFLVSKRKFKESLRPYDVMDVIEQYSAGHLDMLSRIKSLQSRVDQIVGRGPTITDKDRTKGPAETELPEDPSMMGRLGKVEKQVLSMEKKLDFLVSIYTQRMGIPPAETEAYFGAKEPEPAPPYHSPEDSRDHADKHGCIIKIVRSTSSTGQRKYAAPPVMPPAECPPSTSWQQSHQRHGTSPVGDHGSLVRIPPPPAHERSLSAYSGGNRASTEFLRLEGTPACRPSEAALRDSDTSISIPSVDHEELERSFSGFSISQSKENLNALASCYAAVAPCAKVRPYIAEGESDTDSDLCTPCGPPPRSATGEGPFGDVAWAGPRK
# KCNQ2 pot: potentiators of rat KCNQ2 potassium channel; Potassium voltage-gated channel subfamily KQT member 2 (Rattus norvegicus), O88943; CHO-K1 KCNQ2, FluxOR thallium flux fluorescence; active compounds read high; B-score at 10 µM; 310,000 compounds, 0.54% hits; AID 2239, 2010;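 active = fluorescence ratio B-score at least 3 SD of library B-scores, with initial fluorescence B-score within 3 of them, cut at about 5.3 in these data; same plate scores as AID 2156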;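 note: B-score of peak minus minimum over baseline fluorescence ratio after K+ and Tl+ stimulus; positive B-score means potentiation of KCNQ2 with more thallium influx and brighter signal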
# * marks the source's active call; other numbers are inactive results; i = inactive; . = not tested or not shown. This is a sample that favours compounds with a hit; in the whole collection about 1.6% have one here.
SMILES,KCNQ2 inh,KCNQ2 pot
CCc1ccc(-c2cc3c(=O)n(CC(=O)N4CCCCCC4)nc(C)n3n2)cc1,i,.
CCOC(=O)c1c(NC(=O)COC(=O)Cc2c[nH]c3ccccc23)sc(C(=O)N(C)C)c1C,i,0.85
COC(=O)c1ccc2c(=O)[nH]c(COC(=O)c3c(-c4ccccc4Cl)noc3C)nc2c1,i,0.98
COc1ccccc1N1CCN(C(=O)c2oc3ccc(F)cc3c2C)CC1,-6.5*,-6.5
COc1ccc(C2=NN(C(=O)CSc3nc(=O)n4cccc(C)c4n3)C(c3ccc(C)cc3)C2)cc1 (centres undefined),-7.4*,-7.4
O=C(NCc1cn2ccccc2n1)C1CCC(=O)N(Cc2ccccc2F)C1 (centres undefined),i,.
Cc1occc1C(=O)Nc1ccc2c(c1)OCCO2,i,1.3
O=C(OCC#CCSc1nnc(-c2ccccc2)o1)c1cccs1,i,.
Cc1cccc(C)c1OCc1cc(C(=O)N2CCCCCCC2)no1,-6.5*,-6.5
Cc1ccc(SCc2nc(N)nc(Nc3ccccc3C)n2)cc1C,i,6.7*
C=CCOC(=O)C1=C(C)NC(SC)=C(C#N)C1c1ccc(OCC)cc1 (centres undefined),i,.
CC(=N\Nc1ccccc1)/C(=N/O)C(=O)Nc1ccccc1,-6*,-6
O=C(CCC1CCCC1)NCCS(=O)(=O)N1CCN(c2ccccc2)CC1,i,.
CCN(CC)CCN(C(=O)c1ccc2c(c1)CCCC2)c1nc2c(C)cccc2s1,-8.1*,-8.1
COc1ccc(CCN=C(N)NS(=O)(=O)c2cc(F)ccc2OC)cc1,i,.
COC(=O)c1cn(NC(=O)Cc2ccc(Cl)c(Cl)c2)c(=O)c2ccccc12,i,30*
CCN(CC(=O)Nc1cc(S(=O)(=O)N2CCCCC2)ccc1Cl)Cc1ccccc1,-7.8*,-7.8
COc1ccc(C2(C(=O)NCc3ccccc3Cl)CCOCC2)cc1OC,i,0.8
COc1ccc([C@@H]2COc3c(ccc4c3C=CC(C)(C)O4)C2)c(OC)c1,-6.3*,-6.3
COc1cc(NS(=O)(=O)c2ccc(NC(=S)NC(=O)CC(C)C)cc2)nc(OC)n1,i,0.64
COc1ccc(-c2cc(C(=O)NNC(=O)c3csc(N4CCOCC4)n3)c3ccccc3n2)cc1OC,i,0.04
CC1=C(C(=O)OC2CCCCCC2)C(c2ccc(C)o2)C2=C(CCCC2=O)N1 (centres undefined),i,0.82
Cc1ccc(S(=O)(=O)NCC(c2ccccc2)N2CCN(c3ccc(F)cc3)CC2)cc1 (centres undefined),i,2.6
CCOc1ccc(CNCCN2CCCC2)cc1,i,.
CC(C)(CNC(=O)c1ccc(-c2cccc(C(F)(F)F)c2)o1)N1CCOCC1,i,.
SMILES,KCNQ2 inh,KCNQ2 pot
CC(c1cccs1)N(C(=O)Nc1ccccc1)C1CCCCC1 (centres undefined),-5.9*,-5.9
CC(C)(C)n1nnnc1C(c1ccc(Cl)cc1)N(Cc1cccnc1)Cc1ccco1 (centres undefined),-6.2*,-6.2
COc1ccc(/C=C/C(=O)C23CC4CC(CC(C4)C2)C3)cc1CN1CCOCC1,i,.
O=C1Nc2ccccc2C(=O)N2C[C@@H](O)C[C@H]12,i,.
Cc1nonc1NC(=O)CSc1nc2ccccc2o1,i,1.2
CCOC(=O)C1CCN(c2c(C(=O)c3ccccc3)cnc3ccc(Cl)cc23)CC1,-5.6*,-5.6
O=C(Nc1ccccc1)C1Cc2ccccc2CN1C(=O)c1ccco1 (centres undefined),i,.
CCOC(=O)c1ccc(-c2ccc3c(c2)CCC3)nc1C,i,0.27
COc1ccccc1C1CCN(Cc2ccc(Cl)c(Cl)c2)CC1,i,.
CC(NC(=O)c1ccc(Br)cc1)C(=O)NC1=NCCS1 (centres undefined),i,7.4*
N#C/C(=N\Nc1ccc(F)cc1)C(=O)C1CC1,i,2
CCOC(=O)c1cc(C)sc1NC(=O)C(c1ccccc1)c1ccccc1,-6*,-6
Cc1ccc(N(C(=O)CNC(=O)c2cccs2)C(C(=O)NC2CCCC2)c2ccncc2)cc1 (centres undefined),i,1.2
COc1cc(CC(=O)OCC(=O)N2CCCCC2)cc(OC)c1OC,i,.
Cc1cc(C)nc(N=Nc2c(O)n(Cc3ccc(Cl)cc3)c3ccccc23)n1,-5.9*,-5.9
Cc1ccc(Cl)cc1N1CCN(C(=S)NCc2ccco2)CC1,i,.
O=C(Nc1ccccc1)Nc1cccc(C(F)(F)F)c1,i,.
C=CCN1C(=O)C(CC(=O)Nc2ccc(OCCC)cc2)N(CCCN2CCN(Cc3ccccc3)CC2)C1=S (centres undefined),-6.8*,-6.8
CC(C)CN(C(=O)COC(=O)c1ccc(Br)cc1)c1c(N)n(Cc2ccccc2)c(=O)[nH]c1=O,i,1.2
Cc1ccc(CNC(=O)CC(C)S(=O)(=O)c2ccc3c(c2)NC(=O)C(C)S3)cc1 (centres undefined),i,.
CCC(C)(C)n1nnnc1C(c1ccc(C)cc1)N1CCSCC1 (centres undefined),i,.
O=C(/C=C/c1ccccc1)c1ccc2c(c1)OCO2,i,.
COc1ccc(NC(=O)N2CCCCCC2)cc1OC,i,0.25
COC(=O)CN(C#N)c1nc(NCc2ccccc2)nc(OC)n1,i,.
CS(=O)(=O)N(CCCC(=O)N1CCCCCC1)c1cccc(Cl)c1,i,.
SMILES,KCNQ2 inh,KCNQ2 pot
CCc1cccc(C)c1NC(=O)Nc1c(Br)cnn1C,i,.
CCc1cc2c(C)cc(=O)oc2cc1OC(=O)C1CCCN1C(=O)OC(C)(C)C (centres undefined),-6*,-6
CCN=C1SC(CC(=O)NCc2ccccc2)C(=O)N1CC (centres undefined),i,.
COc1ccc(N2CCN(C(=O)c3oc4ccccc4c3NC(=O)Cc3cccc(OC)c3)CC2)cc1,-5.8*,-5.8
O=C(c1ccc(Cl)cc1)c1oc2ccccc2c1CS(=O)c1ccccc1 (centres undefined),-5.7*,-5.7
Nc1nnc(SCC(=O)NC2CCCCCC2)s1,i,.
O=C1CCC(NC(=O)c2ccccc2)C(=O)N1 (centres undefined),i,1.5
Fc1ccc(NC(=S)NCCN2CCOCC2)c(F)c1F,i,0.64
O=C(c1cc(-c2cccnc2)nc2ccc(Cl)cc12)N1CCN(S(=O)(=O)c2cccs2)CC1,i,.
NC(=O)C1CCN(C(=O)c2ccc(OCC(=O)Nc3cccc(C(F)(F)F)c3)cc2)CC1,i,.
O=C(CSc1nnc(-c2ccncc2)n1Cc1ccco1)OC1CCCCC1,i,.
COc1ccc2c(c1)c1ncn(CCN3CCCC3)c(=O)c1n2C,i,1.2
Cc1cc2nnc(SCC(=O)NCC(c3ccccc3)N(C)C)n2c2ccccc12 (centres undefined),i,0.41
CC(C)N(Cc1nccn1C)C(=O)c1ccc2oc(Cc3ccccc3)nc2c1,i,.
COc1cccc(CN(C)C(=O)[C@@H](NC(=O)c2ccc(C)cc2)C(C)C)c1,i,.
C=CCNC(=S)NNC(=O)c1ccc(C)c(Cl)c1,i,.
CCOC(=O)N1CCC(n2c(SCC(=O)N3CCCC3)nc3ccccc3c2=O)CC1,i,.
CC(C)SCCCCOc1ccc2ccccc2c1,-6.9*,-6.9
O=C(Nc1ccccc1Cl)c1cc2ccccc2o/c1=N\O,-5.6*,-5.6
